Measurements: PubChem BioAssay AID1159580 (chemical genetic matrix, 2015)
Out of some 5,500 compounds screened, about 2,000 (36%) were called active. Inconclusive results (about 18%) are left out. No stated cut-off is given here; in the data, active means normalized growth mostly below about 0.91 (no sharp cut-off); inconclusive means no clear call, values can overlap the other calls; inactive means mostly above about 0.92. The list shows a part of the results.

Test: chemical genetic growth profiling, strain panel (AID 1159580);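 further: tested at 20 µM; growth read once vehicle control cultures reached saturation at 30 °C; 1 = growth at the plate median or of vehicle wells; lower values mean less growth of the strain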
Conditions: growth OD
[1] = S. cerevisiae deletion strains, locus YDL101C, strain DUN1, active compounds read low
[2] = S. cerevisiae deletion strains, locus YHR030C, strain SLT2, active compounds read low

Measured: normalized growth

O=[N+]([O-])c1cc(Cl)c(Sc2ccccc2)cc1Sc1ccccc1
inactive: S. cerevisiae deletion strains, locus YAL013W, strain DEP1, active compounds read low 0.995 | S. cerevisiae deletion strains, locus YBR229C, strain ROT2, active compounds read low 0.999 | S. cerevisiae deletion strains, locus YCL061C, strain MRC1, active compounds read low 0.974 | [1] 1.01 | S. cerevisiae deletion strains, locus YDR150W, strain NUM1, active compounds read low 0.983 | S. cerevisiae deletion strains, locus YEL061C, strain CIN8, active compounds read low 0.998 | S. cerevisiae deletion strains, locus YGR078C, strain PAC10, active compounds read low 0.999 | [2] 0.922 | S. cerevisiae deletion strains, locus YHR087W, strain rtc3, active compounds read low 0.998 | S. cerevisiae deletion strains, locus YJL187C, strain SWE1, active compounds read low 1.03 | S. cerevisiae deletion strains, locus YJR043C, strain POL32, active compounds read low 0.992 | S. cerevisiae deletion strains, locus YJR075W, strain HOC1, active compounds read low 0.994 | S. cerevisiae deletion strains, locus YLR039C, strain RIC1, active compounds read low 0.998 | S. cerevisiae deletion strains, locus YLR058C, strain SHM2 (second series), active compounds read low 0.992 | S. cerevisiae deletion strains, locus YLR085C, strain ARP6, active compounds read low 1.03 | S. cerevisiae deletion strains, locus YLR262C, strain YPT6, active compounds read low 0.909 | S. cerevisiae deletion strains, locus YML094W, strain GIM5, active compounds read low 1.03 | S. cerevisiae deletion strains, locus YMR219W, strain ESC1, active compounds read low 1.01 | S. cerevisiae deletion strains, locus YMR263W, strain SAP30, active compounds read low 1.01 | S. cerevisiae deletion strains, locus YNL153C, strain GIM3, active compounds read low 0.993 | S. cerevisiae deletion strains, locus YNL298W, strain CLA4 (second series), active compounds read low 1.01 | S. cerevisiae deletion strains, locus YNL322C, strain KRE1, active compounds read low 1.01 | S. cerevisiae deletion strains, locus YNR030W, strain Alg12, active compounds read low 0.977 | S. cerevisiae deletion strains, locus YOL006C, strain TOP1, active compounds read low 0.998 | S. cerevisiae deletion strains, locus YPL055C, strain LGE1, active compounds read low 1.01 | S. cerevisiae deletion strains, locus YPL241C, strain CIN2, active compounds read low 1.01 | S. cerevisiae deletion strains, locus YPR135W, strain CTF4, active compounds read low 0.925 | S. cerevisiae strains, strain wild type, active compounds read low 1.01

O=[N+]([O-])c1ccc(Sc2ccccc2)cc1O
active: S. cerevisiae deletion strains, locus YLR113W, strain HOG1, active compounds read low 0.736 | S. cerevisiae deletion strains, locus YPR106W, strain ISR1, active compounds read low 0.875
inactive: S. cerevisiae deletion strains, locus YAR019C, strain CDC15, active compounds read low 0.915 | S. cerevisiae deletion strains, locus YBL105C, strain PKC1, active compounds read low 0.925 | S. cerevisiae deletion strains, locus YBR135W, strain CKS1, active compounds read low 0.927 | S. cerevisiae deletion strains, locus YBR136W, strain MEC1, active compounds read low 0.924 | S. cerevisiae deletion strains, locus YBR160W, strain CDC28, active compounds read low 0.929 | S. cerevisiae deletion strains, locus YDL017W, strain CDC7, active compounds read low 0.929 | S. cerevisiae deletion strains, locus YDL028C, strain MPS1, active compounds read low 0.931 | [1] 0.914 | S. cerevisiae deletion strains, locus YDL108W, strain KIN28, active compounds read low 0.927 | S. cerevisiae deletion strains, locus YDL132W, strain cdc53, active compounds read low 0.909 | S. cerevisiae deletion strains, locus YDL214C, strain PRR2, active compounds read low 0.823 | S. cerevisiae deletion strains, locus YDR052C, strain DBF4, active compounds read low 0.943 | S. cerevisiae deletion strains, locus YDR054C, strain cdc34, active compounds read low 0.899 | S. cerevisiae deletion strains, locus YDR226W, strain ADK1, active compounds read low 0.958 | S. cerevisiae deletion strains, locus YDR477W, strain SNF1, active compounds read low 0.844 | S. cerevisiae deletion strains, locus YER123W, strain YCK3, active compounds read low 0.78 | S. cerevisiae deletion strains, locus YER133W, strain GLC7, active compounds read low 0.831 | S. cerevisiae deletion strains, locus YFL009W, strain cdc4, active compounds read low 0.91 | S. cerevisiae deletion strains, locus YFL029C, strain CAK1, active compounds read low 0.928 | S. cerevisiae deletion strains, locus YFR003C, strain YPI1, active compounds read low 0.928 | S. cerevisiae deletion strains, locus YFR019W, strain FAB1, active compounds read low 0.895 | S. cerevisiae deletion strains, locus YFR028C, strain CDC14, active compounds read low 0.959 | S. cerevisiae deletion strains, locus YGR040W, strain KSS1, active compounds read low 0.84 | S. cerevisiae deletion strains, locus YGR052W, strain FMP48, active compounds read low 0.817 | S. cerevisiae deletion strains, locus YGR092W, strain DBF2, active compounds read low 0.709 | [2] 0.904 | S. cerevisiae deletion strains, locus YHR079C, strain IRE1, active compounds read low 0.812 | S. cerevisiae deletion strains, locus YHR082C, strain KSP1, active compounds read low 0.838 | S. cerevisiae deletion strains, locus YHR205W, strain SCH9, active compounds read low 0.864 | S. cerevisiae deletion strains, locus YIL147C, strain SLN1, active compounds read low 0.923 | S. cerevisiae deletion strains, locus YJL095W, strain BCK1, active compounds read low 0.806 | S. cerevisiae deletion strains, locus YJL128C, strain PBS2, active compounds read low 0.843 | S. cerevisiae deletion strains, locus YJL157C, strain FAR1, active compounds read low 0.796 | S. cerevisiae deletion strains, locus YJR016C, strain ILV3, active compounds read low 0.913 | S. cerevisiae deletion strains, locus YJR066W, strain TOR1 (second series), active compounds read low 0.834 | S. cerevisiae deletion strains, locus YJR066W, strain TOR1, active compounds read low 0.827 | S. cerevisiae deletion strains, locus YKL048C, strain ELM1, active compounds read low 0.878 | S. cerevisiae deletion strains, locus YKL067W, strain YNK1, active compounds read low 0.821 | S. cerevisiae deletion strains, locus YKL101W, strain HSL1, active compounds read low 0.862 | S. cerevisiae deletion strains, locus YKL193C, strain SDS22, active compounds read low 0.921 | S. cerevisiae deletion strains, locus YKL203C, strain TOR2, active compounds read low 0.871 | S. cerevisiae deletion strains, locus YLR133W, strain CKI1, active compounds read low 0.85 | S. cerevisiae deletion strains, locus YLR403W, strain SFP1, active compounds read low 0.8 | S. cerevisiae deletion strains, locus YML070W, strain DAK1, active compounds read low 0.824 | S. cerevisiae deletion strains, locus YMR001C, strain CDC5, active compounds read low 0.919 | S. cerevisiae deletion strains, locus YMR205C, strain PFK2 (second series), active compounds read low 0.824 | S. cerevisiae deletion strains, locus YMR277W, strain FCP1, active compounds read low 0.917 | S. cerevisiae deletion strains, locus YNL006W, strain LST8, active compounds read low 0.925 | S. cerevisiae deletion strains, locus YNL020C, strain ARK1, active compounds read low 0.837 | S. cerevisiae deletion strains, locus YNL161W, strain CBK1, active compounds read low 0.922 | S. cerevisiae deletion strains, locus YNL183C, strain NPR1, active compounds read low 0.828 | S. cerevisiae deletion strains, locus YNL207W, strain RIO2, active compounds read low 0.912 | S. cerevisiae deletion strains, locus YNL222W, strain SSU72, active compounds read low 0.924 | S. cerevisiae deletion strains, locus YNL307C, strain MCK1 (second series), active compounds read low 0.836 | S. cerevisiae deletion strains, locus YOL078W, strain AVO1, active compounds read low 0.903 | S. cerevisiae deletion strains, locus YOL136C, strain PFK27, active compounds read low 0.816 | S. cerevisiae deletion strains, locus YOR061W, strain CKA2, active compounds read low 0.817 | S. cerevisiae deletion strains, locus YOR119C, strain RIO1, active compounds read low 0.892 | S. cerevisiae deletion strains, locus YOR231W, strain MKK1, active compounds read low 0.806 | S. cerevisiae deletion strains, locus YOR329C, strain SCD5, active compounds read low 0.92 | S. cerevisiae deletion strains, locus YPL031C, strain PHO85, active compounds read low 0.807 | S. cerevisiae deletion strains, locus YPL153C, strain RAD53, active compounds read low 0.828 | S. cerevisiae deletion strains, locus YPL204W, strain HRR25, active compounds read low 0.798 | S. cerevisiae deletion strains, locus YPL209C, strain IPL1, active compounds read low 0.923 | S. cerevisiae deletion strains, locus YPL256C, strain CLN2, active compounds read low 0.895 | S. cerevisiae deletion strains, locus YPR025C, strain CCL1, active compounds read low 0.924 | S. cerevisiae deletion strains, locus YPR111W, strain DBF20, active compounds read low 0.89 | S. cerevisiae deletion strains, strain NNK1, active compounds read low 0.892 | S. cerevisiae deletion strains, strain TSCII, active compounds read low 0.906
